Screen size: about 5,500 compounds; about 2,000 (36%) were called active. About 18% were inconclusive and are not listed. The list shows a part of the results. Unmarked numbers belong to inactive results. Cut-off read from the data, not from the text of the source: active = normalized growth mostly below about 0.91 (no sharp cut-off); inconclusive = no clear call, values can overlap the other calls; inactive = mostly above about 0.92.
Assay: chemical genetic growth profiling, strain panel (AID 1159580);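 note: tested at 20 µM; growth read once vehicle control cultures reached saturation at 30 °C; 1 = growth at the plate median or of vehicle wells; lower values mean less growth of the strain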
Details: growth OD
[1] = S. cerevisiae deletion strains, locus YAL013W, strain DEP1, stronger effect = lower value
[2] = S. cerevisiae deletion strains, locus YGR078C, strain PAC10, stronger effect = lower value
[3] = S. cerevisiae deletion strains, locus YMR263W, strain SAP30, stronger effect = lower value
[4] = S. cerevisiae deletion strains, locus YNL128W, strain TEP1, stronger effect = lower value
[5] = S. cerevisiae deletion strains, locus YNL322C, strain KRE1, stronger effect = lower value
[6] = S. cerevisiae deletion strains, locus YPL055C, strain LGE1, stronger effect = lower value
[7] = S. cerevisiae deletion strains, locus YAL040C, strain CLN3, stronger effect = lower value
[8] = S. cerevisiae deletion strains, locus YER002W, strain NOP16, stronger effect = lower value
[9] = S. cerevisiae deletion strains, locus YNL175C, strain NOP13, stronger effect = lower value
[10] = S. cerevisiae deletion strains, locus YNL197C, strain WHI3, stronger effect = lower value
[11] = S. cerevisiae deletion strains, locus YNL224C, strain SQS1, stronger effect = lower value
[12] = S. cerevisiae deletion strains, locus YOR083W, strain WHI5 (second series), stronger effect = lower value

Cn1nccc1NS(=O)(=O)c1ccc(C(C)(C)C)cc1
normalized growth [1]: 0.982 | normalized growth (S. cerevisiae deletion strains, locus YBR229C, strain ROT2, stronger effect = lower value): 0.97 | normalized growth (S. cerevisiae deletion strains, locus YCL061C, strain MRC1, stronger effect = lower value): 0.982 | normalized growth (S. cerevisiae deletion strains, locus YDL101C, strain DUN1, stronger effect = lower value): 0.983 | normalized growth (S. cerevisiae deletion strains, locus YDR150W, strain NUM1, stronger effect = lower value): 0.992 | normalized growth (S. cerevisiae deletion strains, locus YEL061C, strain CIN8, stronger effect = lower value): 0.984 | normalized growth [2]: 0.985 | normalized growth (S. cerevisiae deletion strains, locus YGR229C, strain SMI1, stronger effect = lower value): 0.981 | normalized growth (S. cerevisiae deletion strains, locus YHR030C, strain SLT2, stronger effect = lower value): 0.948 | normalized growth (S. cerevisiae deletion strains, locus YHR087W, strain rtc3, stronger effect = lower value): 0.973 | normalized growth (S. cerevisiae deletion strains, locus YJR043C, strain POL32, stronger effect = lower value): 0.978 | normalized growth (S. cerevisiae deletion strains, locus YJR075W, strain HOC1, stronger effect = lower value): 0.987 | normalized growth (S. cerevisiae deletion strains, locus YKL190W, strain CNB1, stronger effect = lower value): 0.96 | normalized growth (S. cerevisiae deletion strains, locus YLR039C, strain RIC1, stronger effect = lower value): 0.92 | normalized growth (S. cerevisiae deletion strains, locus YLR058C, strain SHM2 (second series), stronger effect = lower value): 0.975 | normalized growth (S. cerevisiae deletion strains, locus YLR085C, strain ARP6, stronger effect = lower value): 1.08 | normalized growth (S. cerevisiae deletion strains, locus YLR262C, strain YPT6, stronger effect = lower value): 0.82 | normalized growth (S. cerevisiae deletion strains, locus YML094W, strain GIM5, stronger effect = lower value): 1.03 | normalized growth (S. cerevisiae deletion strains, locus YMR219W, strain ESC1, stronger effect = lower value): 0.985 | normalized growth [3]: 0.979 | normalized growth [4]: 0.968 | normalized growth (S. cerevisiae deletion strains, locus YNL153C, strain GIM3, stronger effect = lower value): 0.989 | normalized growth (S. cerevisiae deletion strains, locus YNL298W, strain CLA4 (second series), stronger effect = lower value): 0.948 | normalized growth [5]: 0.98 | normalized growth (S. cerevisiae deletion strains, locus YNR030W, strain Alg12, stronger effect = lower value): 1 | normalized growth [6]: 1.03 | normalized growth (S. cerevisiae deletion strains, locus YPL241C, strain CIN2, stronger effect = lower value): 1.01 | normalized growth (S. cerevisiae deletion strains, locus YPR135W, strain CTF4, stronger effect = lower value): 0.929 | normalized growth (S. cerevisiae strains, strain wild type, stronger effect = lower value): 0.959

CC(C)(C)c1ccc(S(=O)(=O)/C=C/C#N)cc1
normalized growth [1]: 0.234 (active) | normalized growth [7]: 0.0822 (active) | normalized growth [8]: 0.139 (active) | normalized growth [2]: 0.0608 (active) | normalized growth [4]: 0.0795 (active) | normalized growth [9]: 0.227 (active) | normalized growth [10]: 0.0935 (active) | normalized growth [11]: 0.255 (active) | normalized growth [5]: 1.01 | normalized growth [12]: 0.0681 (active)

OC[C@H]1O[C@@H](n2cnc3c(NC4CCCCC4)ncnc32)[C@H](O)[C@@H]1O
normalized growth [7]: 1.04 | normalized growth (S. cerevisiae deletion strains, locus YCL061C, strain MRC1 (second series), stronger effect = lower value): 1.01 | normalized growth (S. cerevisiae deletion strains, locus YDR363W, strain ESC2, stronger effect = lower value): 0.994 | normalized growth [8]: 1.01 | normalized growth [2]: 1.05 | normalized growth [3]: 1.01 | normalized growth (S. cerevisiae deletion strains, locus YMR307W, strain GAS1, stronger effect = lower value): 1.01 | normalized growth [9]: 1.01 | normalized growth [10]: 1.01 | normalized growth [11]: 1 | normalized growth [5]: 1.02 | normalized growth [12]: 0.984 | normalized growth [6]: 0.995

Reference: PubChem BioAssay AID1159580 (chemical genetic matrix, 2015)
